ATXN2 expr inh: inhibitors of ATXN2 expression | actives 0.72% (n = 360,000) | Potency, µM (top dose mostly 57 µM), most hits filed as inhibitors | HEK-293 ATXN2-luciferase reporter, luminescence, 24 h; note: nearly all actives have a fitted effect of over 55% in size
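ATXN2-luciferase reporter cells (luciferase flanked by upstream and downstream ATXN2 gene portions) were treated 24 h at 37 °C with compounds at up to 57 uM. SteadyGlo luminescence gave expression; GF-AFC fluorescence gave viability.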
RORg inh: blocks mouse ROR gamma transcriptional activity | actives 5.4% (n = 310,000) | Drosophila S2 Gal4-RORgamma UAS-luciferase reporter, 20 h | Potency, µM (doses to about 53.6 µM), usual class: inhibitors | AID 2551; note: nearly all actives have a fitted effect of over 60% in size
Target sequence (P51450 whole entry, looked up, the tested form may be a part): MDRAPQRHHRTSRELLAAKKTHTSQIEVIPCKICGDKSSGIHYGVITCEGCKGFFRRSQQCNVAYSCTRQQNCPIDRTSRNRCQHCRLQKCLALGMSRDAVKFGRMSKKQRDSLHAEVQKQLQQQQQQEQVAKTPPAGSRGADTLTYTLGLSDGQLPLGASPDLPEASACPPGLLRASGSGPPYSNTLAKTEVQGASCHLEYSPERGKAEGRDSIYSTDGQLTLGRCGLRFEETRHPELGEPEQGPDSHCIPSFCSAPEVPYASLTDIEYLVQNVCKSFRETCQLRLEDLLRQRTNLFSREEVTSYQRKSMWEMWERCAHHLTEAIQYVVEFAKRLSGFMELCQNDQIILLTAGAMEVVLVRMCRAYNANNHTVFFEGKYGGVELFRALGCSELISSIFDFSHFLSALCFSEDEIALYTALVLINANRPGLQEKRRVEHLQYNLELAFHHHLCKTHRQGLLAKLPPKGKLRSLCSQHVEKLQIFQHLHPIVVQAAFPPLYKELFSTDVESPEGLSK
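A Gal4/UAS one-hybrid system in insect cells: metallothionein-promoter Gal4–ROR gamma fusion plus Photinus luciferase reporter. Copper sulfate 700 uM final, 20 hr ambient incubation, luminescent detection after 10 min with reagent.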
TGFb SMAD3 inh: inhibitors of TGF-b signaling. HepG2 CAGA-GFP TGF-b/SMAD3 reporter, GFP fluorescence, 18 h; TGF-beta stimulated, 500 pg/mL final. Potency, µM (titrated, usually from 46.1 µM), hits mostly inhibitors. actives 1.2% (n = 410,000); note: nearly all actives have a fitted effect of over 65% in size
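Inhibition of TGF-beta-driven CAGA-GFP reporter expression in HEPG2 cells is measured by cellular GFP fluorescence after 18 h stimulation with 500 pg/mL recombinant TGF-beta in 1% FBS medium at 37 degrees C.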
Gal4-VP16 FLuc: counter-screen for ROR gamma inhibitors: Gal4-VP16 reporter. actives 3.5% (n = 310,000). AID 2546. Drosophila S2 Gal4-VP16 UAS-luciferase, luminescence, 20 h. Potency, µM (doses to about 53.6 µM), usual class: inhibitors;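 note: Gal4-VP16 expression switched on by copper sulfate through the metallothionein promoter; nearly all actives have a fitted effect of over 50% in size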
ATXN viability: viability counter-screen for ATXN expression inhibitors | S2 cells (HEK-293 line with an ATXN2-luciferase reporter) viability, CellTiter-Fluor protease fluorescence, 24 h | Potency, µM (titrated, usually from 56.7 µM), hits mostly cytotoxic | actives 0.49% (n = 400,000) | AID 651635; note: nearly all actives have a fitted effect of over 40% in size
HepG2 tox: kills HepG2 cells in TGF-b inhibitor counter-screen. HepG2 CAGA-GFP viability, ATP luminescence, 18 h. Potency, µM (series often up to 46.1 µM), most hits filed as cytotoxic. actives 0.76% (n = 410,000). AID 588856
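CellTiter-Glo luminescence gave cytotoxicity after 18 hours at 37 degrees C. The cells were HepG2 CAGA-GFP in 1% FBS DMEM, stimulated with 500 pg/mL TGF-beta after compound addition. %Activity was normalised to no-cell wells (complete cell-killing) and DMSO (no toxicity), and curves were fitted and classified.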
Numbers stand for hits; 0 = inactive; ? = inconclusive; - = not tested or not shown; ! = not active in a repeat; [ ] = dose if it differs, or a comment. A selection: hits, their analogues and other compounds. The true share with any hit is near 6.1%. Calls come from the whole dose curve; as a rule, active = well fitted curve in the direction sought with a large enough effect; inconclusive = small, poorly fitted or top-dose-only effect, or another doubt; inactive = no such curve, though single readings can be large; an effect the other way counts as inactive or inconclusive.

SMILES	ATXN2 expr inh	RORg inh	TGFb SMAD3 inh	Gal4-VP16 FLuc	ATXN viability	HepG2 tox
Cc1ccc(/C=C2/CCc3c([nH]c4ccccc34)C2=O)cc1	0	?	0	?	0	0
CS(=O)(=O)N1CCN(c2ccccc2NC(=S)NC(=O)c2cccs2)CC1	0	11µM	0	0	?	0
S=C(NCc1ccco1)N/N=C/c1ccc(Cl)cc1	0	2.5µM	13µM	5.6µM	0	0
Cn1c(=O)c2c(nc(Oc3ccccc3)n2Cc2c(Cl)cccc2Cl)n(C)c1=O	0	-	0	-	0	0
O=C(COc1nsnc1N1CCOCC1)N/N=C/c1ccccc1O	?	0.71µM	0	3.2µM	0	0
COc1ccccc1OCCn1c(-c2ccc(Br)cc2)nc2ccccc2c1=O	0	-	0	-	0	0
CCCCN1C(=O)/C(=C/C=C2\Oc3ccccc3N2CC)SC1=S	0[11.3 µM]	0	0	0	?	0
COc1ccc(C2=C/C(=C\c3cccc(OC(C)=O)c3)C(=O)O2)cc1	0	7.08µM	0	?	0	0
S=c1[nH]nc(-c2ccncc2)n1Cc1ccccc1	0	13µM	0	0	0	0
Cc1c(C(=O)N2CCOc3ccc(Cl)cc3C2)sc2ncnc(NCCc3ccccn3)c12	-	-	-	-	0	-
CC(=O)NC(=C(Cl)Cl)S(=O)(=O)c1ccccc1	?	13µM	0	?	0	0
COc1ccc(COCC(O)CN2CCC(CN3C(=O)c4cccc5cccc(c45)C3=O)CC2)cc1OC (configuration not stated)	0	0	0	0	?	0
Cc1ccccc1NC(=O)Cn1nc(-c2ccc(F)cc2)c2cnc3ccccc3c21	0	-	0	-	0	0
Cc1ccccc1CN1[C@@H](CC2CCCCC2)COCCS1(=O)=O	0	0	11µM	0	?	11µM!
COCCNC(=S)N/N=C(\C)c1ccccc1O	0	0.2µM	5.6µM	0.45µM	0	0
Cn1ncc([N+](=O)[O-])c1C(=O)Nc1nc2ccccc2n1CCN1CCCCC1	0	3.5µM	0	?	?	0
O=C1C2C(C(=O)N1/N=C/c1ccc([N+](=O)[O-])o1)C1C=CC2C12CC2 (configuration not stated)	0	?	?	20µM	?	0
CCOc1ccc(-c2nc(Cn3c(=O)cc(-c4ccccc4)c4c(C)nn(C)c43)c(C)o2)cc1	-	-	0	-	-	0
CC(C)Oc1cccc(C(=O)NC(=S)Nc2cccc(NC(=O)c3ccccc3Cl)c2)c1	0	11µM	?	8.9µM	0	0
COc1cccc(-c2c(C(=O)N/N=C/c3cccs3)nnn2-c2nonc2N)c1	0	7.08µM	0	10µM	0	0
C/C(=N\NC(N)=S)c1ccc(-n2ccnc2)cc1	0	?	0	0	0	0
Cc1cc2n(n1)SC(Nc1ccc(F)cc1)N2 (configuration not stated)	0	?	0	?	0	0
COc1ccc(S(=O)(=O)Nc2ccc3oc4c(c3c2)CCCC4)cc1	?	-	12.6µM	-	?	0
CSc1ccc(/C=N/NC(=O)c2sccc2C)cc1	0	8.9µM	0	?	0	0
O=C(Nc1nc2ccccc2s1)C1CCCO1 (configuration not stated)	0	0	0	0	0	0
SMILES	ATXN2 expr inh	RORg inh	TGFb SMAD3 inh	Gal4-VP16 FLuc	ATXN viability	HepG2 tox
O=C(NC(=S)NCC1COc2ccccc2O1)c1ccccc1 (configuration not stated)	0	0	0	0	0	0
O=S1(=O)CCOC[C@H](CC2CCCCC2)N1Cc1ccccc1	0	0	?	0	0	0
CCC(C)c1ccc(NC(=S)NC2CCN(Cc3ccccc3)CC2)cc1 (configuration not stated)	?	7.1µM	10µM	7.1µM	?	14µM
S=c1[nH]nc(-c2cccnc2)n1Cc1ccccc1	0	?	0	?	0	0
COc1ccccc1N1C(C)=CC(=C(C#N)c2nc3ccccc3s2)C=C1C	0	7.1µM	0	?	0	0
Cc1cccc2c(=O)cc(CSc3ccccc3NC(=O)c3cccc(Br)c3)[nH]c12	0	-	0	-	18µM	0
CO[C@@H]1COC(=O)[C@H](C)NC(=O)[C@@H](C)COC(=O)[C@H](C)NC(=O)C/C=C\[C@H]1C	-	0[10 µM]	-	0[10 µM]	-	-
CCCCc1ccc(NC(=S)N2CCN(C)CC2)cc1	-	11µM	0	?	0	0
CCOc1ccc2nc(N/C(N)=N/C(=S)Nc3cccc(C)c3)nc(C)c2c1	0	1.6µM	0	3.5µM	0	0
Ic1ccc(Nc2nc(NCCN3CCOCC3)nc(N3CCOCC3)n2)cc1	-	-	0	-	-	0
Cc1cc(Nc2cccc([N+](=O)[O-])c2)c2cccc(C)c2n1	?	0	0	0	0	0
COc1ccccc1Cc1c(-c2ccc(OC)c(OC)c2)nc2ccc(Br)cn12	?	-	?	-	?	0
O=C(COc1ccccc1)Nc1nnc(-c2ccc(Cl)cc2)o1	0	7.08µM	0	5.62µM	0	0
O=C(Cn1nc(-c2ccc(Cl)cc2)ccc1=O)NCc1ccccc1Cl	0	-	0	-	0	0
NS(=O)(=O)c1ccc(N=Nc2c[nH]c(=O)c(O)c2)cc1	0	0	0	0	18µM	0
NC(CO)c1csc(Nc2ccc(C(=O)c3ccccc3)cc2)n1 (configuration not stated)	0	-	0	-	0	0
CCCn1c(=O)n(C)c(=O)c2c(SCC(=O)Nc3cc(C)on3)nc(C(C)(C)C)nc21	0	-	17.8µM	-	?	0
O=C(Nc1ccccc1)Nc1csc2ccccc12	0	0	?	0	0	18µM
O=C(Nc1nc2ccccc2s1)C1c2ccccc2Oc2ccccc21	0	11.2µM	?	?	0	0
Cc1c(Nc2cc(Cl)c3nonc3c2[N+](=O)[O-])c(=O)n(-c2ccccc2)n1C	?	4µM	?	4µM	28µM	0
Cc1ccc2nc(-c3ccc(NC(=O)COCC(=O)O)cc3)sc2c1	0	0	0	0	0	0
CCOc1ccccc1C(=O)NC(C(=O)OCC(=O)Nc1nnc(-c2ccccc2)o1)C(C)C (configuration not stated)	0	2.2µM	0	5µM	0	0
COCCCNC(=O)CCCn1c(=O)c2cccn2c2ccccc21	-	-	0	-	-	0
O=C(C=Cc1cccnc1)NCCCCC1CCN(C(=O)c2ccccc2)CC1	0	-	-	-	-	-
CCN(CC)c1ccc(/C=N/NC(=O)c2ccc(O)cc2)cc1	-	1.1µM	-	2.5µM	-	-
SMILES	ATXN2 expr inh	RORg inh	TGFb SMAD3 inh	Gal4-VP16 FLuc	ATXN viability	HepG2 tox
CC1CCN(S(=O)(=O)c2ccc3nc(Nc4cccc(C(F)(F)F)c4)ccc3c2)CC1	-	-	?	-	-	0
CCOc1ccccc1CNc1ncnc2ccc(-c3c(C)noc3C)cc12	0	40µM	0	?	0	0
Cc1ccc(C(=O)NNC(=S)NCC2CCCO2)cc1[N+](=O)[O-] (configuration not stated)	0	5.6µM	0	0	0	0
CCOC(=O)c1cc(-c2ccccc2)n(CC(=O)Nc2ccc(OC)cc2OC)c1C	-	-	0	-	-	0
Cc1ccc(NC(N)=S)cc1C	0	?	0	?	0	0
CCOc1ccc(CCNC(=O)c2cc(Nc3ccc(C)cc3C)nc3ccccc23)cc1OCC	0	-	0	-	0	0

From PubChem
